The list is not random: actives were taken first. Their share in the collection is about 31%.
CYP2C9 inh: blockers of cytochrome P450 2C9 activity – biochemical, luminescence, ADME assay, primary screen; P11712; CYP2C9 Supersomes, luciferin-H conversion; inhibition, % at 5 µM; 96,000 tested, 20% active; AID 777, 2007;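 active = blocking of liver enzyme CYP2C9 beyond about 50% at 5 µM, limit read from the data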
CYP2C19 inhib: blockers of cytochrome P450 2C19 activity – biochemical, luminescence, ADME assay, primary screen | P33261 | CYP2C19 Supersomes, luciferin-H EGE luminescence, 30 min | inhibition, % at 5 µM | 96,000 tested, 21% active;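 active = CYP2C19 inhibition above a set limit at 5 µM in the primary screen, cut at about 50% in these data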;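 note: plate controls were negative control wells for no effect and 2.5 mM tranylcypromine positive control for full effect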
CYP2C9 act: human CYP2C9 activators, primary screen, biochemical, luminescence; recombinant CYP2C9, luciferin-H conversion; active compounds read high; factor 1 = untreated enzyme, 0 = blocked; activation factor at 5 µM; Cytochrome P450 2C9 (Homo sapiens), P11712; 96,000 tested, 1.4% active;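 active = activation factor of 2 or more for CYP2C9 at a 5 µM dose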;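 note: 0 = sulfaphenazole-blocked wells and 1 = vehicle-only wells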
PLAP activator: PLAP enzyme activators, biochemical, luminescence, HTS. 96,000 tested, 1.2% active. purified PLAP enzyme, luminescent substrate read-out; active compounds read high. activation fold at 20 µM. AID 696, 2007. Alkaline phosphatase, placental type (Homo sapiens), P05187; in the data active = activation fold above about 2
Target sequence (P05187 whole entry, looked up): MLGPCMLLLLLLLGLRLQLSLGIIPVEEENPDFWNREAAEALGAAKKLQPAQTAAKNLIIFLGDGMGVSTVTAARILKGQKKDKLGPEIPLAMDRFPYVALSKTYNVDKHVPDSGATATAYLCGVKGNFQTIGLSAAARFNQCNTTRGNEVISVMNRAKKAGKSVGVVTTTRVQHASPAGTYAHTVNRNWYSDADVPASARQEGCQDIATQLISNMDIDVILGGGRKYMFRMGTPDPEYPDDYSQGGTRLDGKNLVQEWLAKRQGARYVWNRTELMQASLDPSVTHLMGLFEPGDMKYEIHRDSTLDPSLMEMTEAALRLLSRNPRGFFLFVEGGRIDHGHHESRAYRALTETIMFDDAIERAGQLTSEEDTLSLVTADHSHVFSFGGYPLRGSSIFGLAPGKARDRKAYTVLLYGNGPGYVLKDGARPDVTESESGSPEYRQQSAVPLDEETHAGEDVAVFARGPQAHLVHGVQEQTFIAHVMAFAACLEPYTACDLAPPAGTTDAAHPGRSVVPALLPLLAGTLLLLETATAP
CYP2C19 activ: human CYP2C19 activators, primary screen, biochemical, luminescence; recombinant CYP2C19, luciferin-H EGE luminescence; active compounds read high; 0 = fully inhibited enzyme, 1 = untreated enzyme; 96,000 tested, under 10 active; AID 1025, 2008; activation factor at 5 µM;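 active = activation factor of at least 2 at 5 µM in the primary screen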;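 note: 0 = wells with 2.5 mM tranylcypromine and 1 = vehicle-only wells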
* marks the source's active call; other numbers are inactive results; . = no result shown.

SMILES	CYP2C9 inh	CYP2C19 inhib	CYP2C9 act	PLAP activator	CYP2C19 activ
CCN(CCNC(=O)c1ccc2nc(-c3ccccc3NC(C)=O)c(=O)[nH]c2c1)c1ccccc1	32	44	0.7	1.2	0.6
CCCCCOc1ccc(C(=O)NC(C(=O)O)C(C)C)cc1 (stereo not drawn)	0	-3	1	1.2	1
Cc1ccc(OCC(=O)N(C)CCc2ccccn2)cc1	6	39	0.9	0.9	0.6
COCCNc1oc(-c2ccccc2Cl)nc1C#N	69*	88*	0.3	1.1	0.1
c1ccc2c(CNCCN3CCOCC3)cccc2c1	13	26	0.9	1.2	0.7
Cn1cnnc1SCC(=O)NCCc1ccccc1	-7	23	1.1	0.8	0.8
CCC(=O)Nc1nnc(C(C)(C)C)s1	-4	-1	1	0.9	1
C=CCn1c(SCc2nc(N)nc(N3CCCCC3)n2)nnc1-c1ccco1	13	59*	0.9	1	0.4
COc1ccc(S(=O)(=O)NNC(=O)C2Cc3c(ccc4ccccc34)O2)cc1 (stereo not drawn)	47	19	0.5	1.1	0.8
N#CC1=C2SCN(c3ccccc3)CN2C(=O)CC1c1cccs1 (stereo not drawn)	83*	50*	0.2	1.3	0.5
O=C(COc1ccc(S(=O)(=O)NC2CCCCC2)cc1Cl)NCc1cccnc1	98*	50	0	1.7	0.5
CCOC(=O)C1=C(CSc2nccn2C)NC(=O)NC1c1ccc2c(c1)OCO2 (stereo not drawn)	41	88*	0.6	1.1	0.1
CCc1c(C(=O)Nc2ccncc2)csc1C	84*	98*	0.2	0.8	0
Cc1ccc(/C=C(\C#N)c2nc3ccccc3[nH]2)s1	34	16	0.7	0.9	0.8
N=c1c(C(=O)NCc2ccccc2)cc2c(=O)n3ccccc3nc2n1Cc1ccco1	48	26	0.5	0.9	0.7
CCOC(=O)c1cnn(-c2nc(-c3ccc(C)cc3)cs2)c1C(F)(F)F	6	-10	0.9	0.9	1.1
CCOC(=O)c1c(C)n(C)c2ccc(O)c(S(=O)(=O)c3ccccc3)c12	-8	0	1.1	1	1
CCCCNC(=O)CCCn1c(=O)[nH]c2ccc(Br)cc2c1=O	12	12	0.9	0.7	0.9
COc1ccc(-c2cc(C(=O)NCCCn3ccnc3)no2)cc1OC	50*	65*	0.5	1.5	0.3
Cc1ccc(-c2noc(CSc3nnc(CCc4ccccc4)n3-c3ccccc3)n2)cc1	76*	83*	0.2	1.6	0.2
CC(=O)c1ccc(OCC(O)Cn2nnc3ccccc32)cc1 (stereo not drawn)	72*	76*	0.3	1.3	0.2
N#CC1=C(N)Oc2cc(O)ccc2C1c1cccs1 (stereo not drawn)	74*	76*	0.3	0.7	0.2
COC(=O)C1=C(C)NC(=O)C1(NS(=O)(=O)c1ccc(NC(C)=O)cc1)C(F)(F)F (stereo not drawn)	8	38	0.9	0.9	0.6
Cc1n[nH]c(C)c1S(=O)(=O)N1CCC(C(=O)N2CCn3c2nc2ccccc23)CC1	42	66*	0.6	.	0.3
CCOC(=O)N1CCN(CCC(=O)Nc2ccc(Br)cc2)CC1	95*	92*	0.1	1.1	0.1
SMILES	CYP2C9 inh	CYP2C19 inhib	CYP2C9 act	PLAP activator	CYP2C19 activ
CCCc1nnc(NC(=O)c2ccncc2)s1	80*	47	0.2	0.8	0.5
Nc1nc(CSc2ccccn2)nc(Nc2ccccc2)n1	52*	55*	0.5	0.8	0.4
O=C(CSc1nnc(-c2ccc(Cl)cc2)n1Cc1ccco1)NCc1ccc2c(c1)OCO2	56*	38	0.4	0.9	0.6
Cc1ccc(N2C(=O)CC(c3ccsc3)C3=C2CC(C)(C)CC3=O)cc1 (stereo not drawn)	33	40	0.7	1.2	0.6
C=C(C)c1cccc(C(C)(C)NC(=O)N2CCN(c3ccccn3)CC2)c1	44	28	0.6	0.9	0.7
COc1ccc(CN(C(=S)Nc2ccccc2)C2CC(=O)N(c3ccc(F)cc3)C2=O)cc1 (stereo not drawn)	36	9	0.6	0.9	0.9
Cc1sc2nc(CN3CCOCC3)nc(NS(=O)(=O)c3ccccc3)c2c1C	46	-24	0.5	1.5	1.2
CCc1ccccc1NC(=O)c1ccc(F)c(S(=O)(=O)N2CCC(C(N)=O)CC2)c1	46	-1	0.5	1.2	1
CCn1c(CC(=O)Nc2ccccc2F)nnc1SCC(=O)N1CCN(c2ccccc2)CC1	44	14	0.6	1.2	0.9
Cc1nn(CC(C)C)c(=S)[nH]c1=O	36	11	0.6	0.9	0.9
